Data: the supplement of paper PMC13380429

Tested on: Vero E6 infected with SARS-CoV-2
Assay: inhibition of SARS-CoV-2 cytopathic effect; higher = more antiviral protection, active = above 15
Conditions: 48 h

Measured: inhibition of SARS-CoV-2 cytopathic effect

CC(C)[C@H](NS(=O)(=O)c1ccc(-c2ccc(Br)cc2)cc1)C(=O)O
inactive: 1 nM 0.82% | 8.33 nM 0.67% | 100 nM -0.06% | 833.33 nM 0.69% | 10000 nM 1.89%

CS(=O)(=O)N1CCc2c(-c3cnc(N)nc3)nc(N3CCOCC3)nc21
inactive: 1 nM -2.71% | 8.33 nM 1.07% | 100 nM 1.27% | 833.33 nM -3.9% | 10000 nM -8.89%

Cc1ccccc1OCC(O)CO (stereo not given) [mephenesin]
inactive: 1 nM -1% | 8.33 nM 0.27% | 100 nM 0.3% | 833.33 nM -0.01% | 10000 nM 1.77%

CCCCCCCCCCCCC[N+](C)(C)Cc1ccccc1 [benzalkonium]
inactive: 1 nM -0.66% | 8.33 nM 0.17% | 100 nM -0.42% | 833.33 nM 1.78% | 10000 nM -8.08%

C=C(C)CN1CC[C@]23c4c5ccc(O)c4O[C@H]2c2[nH]c4ccccc4c2C[C@@]3(O)C1C5
inactive: 1 nM 1.25% | 8.33 nM -1.87% | 100 nM 0.33% | 833.33 nM 0.21% | 10000 nM 1.05%

Cc1ccnc(NS(=O)(=O)c2ccc(N)cc2)n1 [sulfamerazine]
inactive: 1 nM 2.3% | 8.33 nM 2.7% | 100 nM -1.58% | 833.33 nM -0.16% | 10000 nM -0.59%

Cc1c(NC(=O)N2CCOCC2)ccc2c1c1ccccc1n2C(C)C
inactive: 1 nM 0.94% | 8.33 nM -0.34% | 100 nM -2.07% | 833.33 nM 2.48% | 10000 nM 0.62%

O=C(COc1cccc2c(=O)[nH]ccc12)c1ccccc1
inactive: 1 nM -1.31% | 8.33 nM 1.84% | 100 nM -0.2% | 833.33 nM -0.52% | 10000 nM 0.99%

O=P(O)(NCCCl)NCCCl [palifosfamide]
inactive: 1 nM 0.85% | 8.33 nM 0.49% | 100 nM 3.57% | 833.33 nM -1.07% | 10000 nM -7.07%

CC1(C)[C@@H](OC(=O)CCC(=O)O)CC[C@]2(C)[C@H]3C(=O)C=C4[C@@H]5C[C@@](C)(C(=O)O)CC[C@]5(C)CC[C@@]4(C)[C@]3(C)CC[C@@H]12
inactive: 1 nM 0.51% | 8.33 nM 0.66% | 100 nM 1.43% | 833.33 nM 1.74% | 10000 nM -1.29%

COc1ccc(-c2cnc3c(-c4cccc5ncccc45)cnn3c2)cc1
inactive: 1 nM -0.88% | 8.33 nM -0.75% | 100 nM 0.925% | 833.33 nM -0.45% | 10000 nM 0.53%

Nc1nc(F)nc2c1ncn2[C@@H]1O[C@H](CO)[C@@H](O)[C@@H]1O [fludarabine]
inactive: 1 nM -1.26% | 8.33 nM -3.11% | 100 nM -2.43% | 833.33 nM 1.66% | 10000 nM -0.43%

O=C(Nc1cccnn1)N1CCC(=Cc2cccc(Oc3ccc(C(F)(F)F)cn3)c2)CC1
inactive: 1 nM 0.89% | 8.33 nM 1.24% | 100 nM -0.76% | 833.33 nM -0.98% | 10000 nM -3.19%

Cn1cc(C(=O)C(=O)N[C@H]2CN3CCC2CC3)c2ccccc21
inactive: 1 nM 0.78% | 8.33 nM 1.33% | 100 nM 0.72% | 833.33 nM -1.49% | 10000 nM 1.51%

O=C(OCCN1CCOCC1)C1(c2ccccc2)CCCCC1
inactive: 1 nM 3.24% | 8.33 nM 2.9% | 100 nM 1.04% | 833.33 nM 4.21% | 10000 nM 1.59%

N=C(N)c1ccc(-c2ccc(-c3ccc(C(=N)N)cc3)o2)cc1 [furamidine]
inactive: 1 nM -2.49% | 8.33 nM 0.26% | 100 nM -3.62% | 833.33 nM 0.94% | 10000 nM 2.72%

c1ccc2c(CC3=NCCN3)cccc2c1 [naphazoline]
inactive: 1 nM 1.08% | 8.33 nM 0.66% | 100 nM 0.05% | 833.33 nM 2.24% | 10000 nM 0.73%

Cc1cc(O)cc2c1O[C@](C)(CCC[C@H](C)CCC[C@H](C)CCCC(C)C)CC2 [D-delta-tocopherol]
inactive: 1 nM 1.56% | 8.33 nM 0.99% | 100 nM 2.25% | 833.33 nM 0.84% | 10000 nM -0.19%

CC(=O)N[C@@H](Cc1ccc(O)cc1)C(=O)O [N-acetyl-tyrosine]
inactive: 1 nM -0.05% | 8.33 nM 1.2% | 100 nM 0.23% | 833.33 nM 2.56% | 10000 nM 4.82%
